Experiment [1] is described as follows: Nuclear factor erythroid 2-related factor 2/antioxidant responsive element (Nrf2/ARE) small molecule agonists: qHTS cell viability counter screen in human keratinocytes (AID 1919968; active = well fitted curve in the direction sought with a large enough effect in the repeat runs; an effect the other way counts as inactive or inconclusive; note: nearly all actives have a fitted effect of over 55% in size; note: potency is the fitted concentration of half-maximal effect). A digest of the protocol: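 KeratinoSens HaCaT cells, 1,500/well, preincubated 5 h, then exposed to compounds in DMSO for 23 h at 37 C/5% CO2. Viability read as CellTiter-Fluor fluorescence after 1 h, in the same wells as the ARE-luciferase read.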

The nature of experiment [2]: Nuclear factor erythroid 2-related factor 2/antioxidant responsive element (Nrf2/ARE) small molecule agonists: luciferase reporter gene qHTS assay in human keratinocytes (AID 1919969). Note: nearly all actives have a fitted effect of over 35% in size.
For experiment [3], the target named is Gonadotropin-releasing hormone receptor (Homo sapiens) (UniProt P30968). As to the kind of experiment: Human gonadotropin-releasing hormone receptor (GnRHR) small molecule agonists, calcium flux assay in GnRHR-HEK293 cells (AID 1920063). Note: nearly all actives have a fitted effect of over 35% in size. Note: potency is the fitted concentration of half-maximal effect. Put shortly: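 HEK293 cells stably expressing human GnRHR were dye-loaded for 1 h at 37 C. Compound was added in agonist mode and fluorescence (Ex/Em 480/540) recorded kinetically for 3 min. Fifteen concentrations, triplicates.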
Gonadotropin-releasing hormone receptor (Homo sapiens), sequence (P30968 whole entry, looked up): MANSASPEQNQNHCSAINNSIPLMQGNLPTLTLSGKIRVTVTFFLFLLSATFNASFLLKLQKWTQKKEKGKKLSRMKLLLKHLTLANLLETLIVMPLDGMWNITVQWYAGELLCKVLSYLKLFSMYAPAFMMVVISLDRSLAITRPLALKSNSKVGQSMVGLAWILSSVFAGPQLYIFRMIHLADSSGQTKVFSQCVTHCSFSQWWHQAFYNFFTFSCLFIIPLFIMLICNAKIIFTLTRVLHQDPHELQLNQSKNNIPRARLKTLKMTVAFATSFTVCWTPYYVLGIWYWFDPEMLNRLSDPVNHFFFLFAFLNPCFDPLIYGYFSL
A general note: Calcium assays in cells follow changes in intracellular calcium, usually with a dye or a luminescent sensor.

The target of experiment [4] is KiSS-1 receptor (Homo sapiens) (UniProt Q969F8). As to the kind of experiment: Human kisspeptin (KISS1R) small molecule agonists, calcium flux assay in KISS1R-HEK293 cells (AID 1920064; active = well fitted curve in the direction sought with a large enough effect in the repeat runs; an effect the other way counts as inactive or inconclusive). A digest of the protocol:
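HEK293 cells stably expressing human KISS1R were loaded with calcium dye for 1 h at 37 C, then given compound; fluorescence (Ex/Em 480/540) was read kinetically for 3 min. Fifteen concentrations, triplicate.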

A short description of experiment [5]: G protein-coupled receptor (GPCR) small molecule agonists, calcium flux assay: HEK293 wild type cell line counter screen (AID 1920065). Put shortly:
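Wild-type HEK293 cells plated 18 h, loaded with calcium dye 1 h at 37 C, then compounds added in agonist mode (ATP as positive control). Kinetic fluorescence Ex/Em 480/540 recorded 3 min at 1 sec intervals; 15 concentrations, triplicate.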

A short description of experiment [6]: p53 small molecule agonists, cell-based qHTS assay with human liver microsomes (AID 1963577). Put shortly: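 Fluorescence of the beta-lactamase reporter in p53RE-bla cells, detected with LiveBLAzer substrate (2 h, room temperature, dark), served as the read-out after 16 h compound exposure at 37 C with human liver microsomes and NADPH, each 0.5 mg/mL final.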
A general note: Quantitative high-throughput screening tests each substance at several concentrations.

A short description of experiment [7]: p53 small molecule agonists, cell-based qHTS assay with rat liver microsomes (AID 1963578). A digest of the protocol: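 Cells carrying a p53 response element–beta-lactamase reporter were plated and rested 5 h, then dosed with compound in DMSO plus rat liver microsomes and NADPH, each at 0.5 mg/mL final. After 16 h at 37 C, LiveBLAzer substrate was added for 2 h.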

Experiment [8] is described as follows: p53 small molecule agonists, cell-based qHTS assay with rat liver microsomes: qHTS cell viability counter screen (AID 1963580). Note: nearly all actives have a fitted effect of over 45% in size. Put shortly: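 p53RE-bla HCT-116 cells (4,000/well) rested 5 h at 37 C, then given Tox21 compounds in DMSO with rat liver microsomes (0.5 mg/mL final) plus NADPH (0.5 mg/mL final) for 16 h at 37 C. Viability read by CellTiter-Glo luminescence after 30 min at room temperature.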

Experiment [9] in a line: p53 small molecule agonists, cell-based qHTS assay: qHTS cell viability counter screen (AID 1963581). Note: nearly all actives have a fitted effect of over 45% in size. Put shortly:
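p53RE-bla HCT-116 cells, compounds added 5 h after plating and incubated 16 h at 37 C. Cytotoxicity measured in the same wells as intracellular ATP by CellTiter-Glo luminescence after 30 min at room temperature.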

Experiment [10] can be described thus: p53 small molecule agonists, cell-based qHTS assay (AID 1963582; active = well fitted activation curve with a large enough effect in the signal ratio in the repeat runs, not every such curve was filed as active; the % refers to the signal ratio). A digest of the protocol:
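p53RE-bla reporter cells, compounds added in DMSO after 5 h plating, incubated 16 h at 37 C. Beta-lactamase read via 2 h room-temperature LiveBLAzer B/G FRET substrate, fluorescence intensity.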

For experiment [11], the target named is 5-hydroxytryptamine receptor 2A (Homo sapiens) (UniProt P28223). As to the kind of experiment: 5-hydroxytryptamine receptor 2A (HTR2A) small molecule antagonists, cell-based qHTS assay (AID 1963586). Note: nearly all actives have a fitted effect of over 45% in size. A digest of the protocol:
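Antagonist-mode intracellular calcium assay: DOI (4 nM) added after 5 min compound pre-incubation at room temperature to dye-loaded HTR2A-CHO cells. Fluorescence followed for 3 min, sampled every second.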

Experiment [12] has the same target. As to the kind of experiment: 5-hydroxytryptamine receptor 2A (HTR2A) small molecule agonists, cell-based qHTS assay (AID 1963587). Note: nearly all actives have a fitted effect of over 30% in size. Note: potency is the fitted concentration of half-maximal effect. Put shortly: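 HTR2A-CHO cells, plated 18 h at 37 C/5% CO2, dye-loaded 1 h at 37 C; compounds in DMSO added by pin tool (agonist mode). Intracellular calcium flux read as kinetic fluorescence on FDSS over 2 min at 1 s intervals.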

For experiment [13], the target named is Muscarinic acetylcholine receptor M1 (Homo sapiens) (UniProt P11229). As to the kind of experiment: Cholinergic receptor muscarinic 1 (CHRM1) small molecule antagonists, cell-based qHTS assay (AID 1963588). Note: nearly all actives have a fitted effect of over 40% in size. Note: potency is the fitted concentration of half-maximal effect. A digest of the protocol: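 CHRM1-CHO calcium-flux assay, antagonist mode. Cells were seeded 18 h, dye-loaded 1 h at 37 C and given compound for 5 min at RT, then acetylcholine was added at 50nM. FDSS fluorescence was read 3 min; 15 concentrations, three runs.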
Muscarinic acetylcholine receptor M1 (Homo sapiens), sequence (P11229 whole entry, looked up): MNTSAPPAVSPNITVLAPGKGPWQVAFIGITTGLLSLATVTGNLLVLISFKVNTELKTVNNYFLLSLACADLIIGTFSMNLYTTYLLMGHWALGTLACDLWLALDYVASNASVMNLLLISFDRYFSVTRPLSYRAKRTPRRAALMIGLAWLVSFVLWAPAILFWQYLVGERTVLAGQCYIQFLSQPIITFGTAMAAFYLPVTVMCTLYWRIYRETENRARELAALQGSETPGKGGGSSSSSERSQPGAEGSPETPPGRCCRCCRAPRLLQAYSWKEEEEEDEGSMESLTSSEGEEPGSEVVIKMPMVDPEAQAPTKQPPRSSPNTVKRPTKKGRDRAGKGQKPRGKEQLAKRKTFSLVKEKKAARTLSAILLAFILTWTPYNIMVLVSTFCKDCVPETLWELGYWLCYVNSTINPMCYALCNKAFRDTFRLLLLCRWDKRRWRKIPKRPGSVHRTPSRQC

Experiment [14] has the same target. As to the kind of experiment: Cholinergic receptor muscarinic 1 (CHRM1) small molecule agonists, cell-based qHTS assay (AID 1963589). Note: nearly all actives have a fitted effect of over 35% in size. Put shortly:
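CHO cells stably expressing human CHRM1 were loaded with calcium dye for 1 h at 37 C, then compound was added in agonist mode. Intracellular calcium fluorescence was followed kinetically at 1 s intervals. Fifteen concentrations were tested in three independent runs.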

The nature of experiment [15]: cAMP Responsive Elements (CRE) small molecule antagonists, cell-based qHTS assay (AID 1963591; active = well fitted inhibition curve with a large enough effect in the signal ratio in the repeat runs, not every such curve was filed as active; the % refers to the signal ratio). A digest of the protocol:
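CRE-bla HEK293T cells plated 18 h, then given compound plus NKH477 at 0.25 uM final for 3 h at 37C. Beta-lactamase reporter read with LiveBLAzer B/G FRET substrate after 2 h at room temperature.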

The target of experiment [16] is Beta-2 adrenergic receptor (Homo sapiens) (UniProt P07550). As to the kind of experiment: Adrenergic beta2 receptor (ADRB2) small molecule antagonists, cell-based qHTS assay (AID 1963592). Note: series mostly up to about 92 µM; nearly all actives have a fitted effect of over 50% in size. Put shortly:
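Cells (CHO, stable ADRB2 overexpression) incubated 18-20hr at 37C; compounds added from DMSO; agonist mix (1nM isoproterenol, 100uM IBMX, 25uM Ro-20-1724) added; 0.5hr RT; d2-cAMP and anti-cAMP-cryptate added; 1hr RT; 665/615 nm read.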

Experiment [17] addresses D(2) dopamine receptor (Homo sapiens) (UniProt P14416). As to the kind of experiment: Dopamine D2 receptor (DRD2) small molecule agonists, cell-based qHTS assay (AID 1963594). Note: nearly all actives have a fitted effect of over 35% in size. Put shortly:
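HEK293 cells stably expressing DRD2 were cultured 24 h at 37 C, then given Ro20-1724 (0.1 mM final) and compounds for 10 min at room temperature. NKH477 (200nM) was then added for 30 min. cAMP was read by HTRF.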

For experiment [18] the target is unchanged. As to the kind of experiment: Dopamine D2 receptor (DRD2) small molecule antagonists, cell-based qHTS assay (AID 1963595; active = well fitted inhibition curve with a large enough effect in the signal ratio in the repeat runs, with a control signal flat; the % refers to the signal ratio). Put shortly: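 In this cell-based antagonist screen, compounds act for 10 min at room temperature before a 30 min challenge with 12 nM quinpirole and 200 nM NKH477. cAMP is quantified by HTRF competition in DRD2-HEK293 cells containing 0.1 mM Ro20-1724.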

Experiment [19] can be described thus: cAMP Responsive Elements (CRE) small molecule agonists, cell-based qHTS assay (AID 1963590). A digest of the protocol:
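CRE-bla HEK 293T cells, 2,000/well in DMEM with 10% dialyzed FBS and 25 mM HEPES, pre-incubated 18 h at 37 C, then exposed to compound 3 h at 37 C. Beta-lactamase reporter read with LiveBLAzer B/G FRET substrate after 2 h at room temperature.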

The nature of experiment [20]: p53 small molecule agonists, cell-based qHTS assay with human liver microsomes: qHTS cell viability counter screen (AID 1963579). Note: potency is the fitted concentration of half-maximal effect; nearly all actives have a fitted effect of over 45% in size. A digest of the protocol: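 Cytotoxicity counter screen: p53RE-bla, 4,000 cells/well; 5 h settle, 37 C/5% CO2; cpd + HLM 0.5 mg/mL + NADPH 0.5 mg/mL (final); 16 h, 37 C; CellTiter-Glo, 30 min RT, luminescence.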

SMILES strings stand for the structures. Unmarked numbers belong to inactive results. Records with an inconclusive call do not appear. Calls of active or inactive are those of the source. Unless noted, calls come from the whole dose curve.

KiSS-1 receptor (Homo sapiens), sequence (Q969F8 whole entry, looked up): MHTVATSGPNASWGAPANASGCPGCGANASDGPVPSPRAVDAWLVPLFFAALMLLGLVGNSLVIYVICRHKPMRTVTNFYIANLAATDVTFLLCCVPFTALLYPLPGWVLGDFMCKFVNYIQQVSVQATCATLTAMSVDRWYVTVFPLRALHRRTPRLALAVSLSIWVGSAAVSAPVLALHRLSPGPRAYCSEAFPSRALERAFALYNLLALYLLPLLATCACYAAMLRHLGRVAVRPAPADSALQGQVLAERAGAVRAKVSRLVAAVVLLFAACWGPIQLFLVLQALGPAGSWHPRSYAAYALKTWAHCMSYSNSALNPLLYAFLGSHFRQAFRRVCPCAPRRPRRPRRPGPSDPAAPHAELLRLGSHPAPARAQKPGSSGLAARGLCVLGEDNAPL
D(2) dopamine receptor (Homo sapiens), sequence (P14416 whole entry, looked up): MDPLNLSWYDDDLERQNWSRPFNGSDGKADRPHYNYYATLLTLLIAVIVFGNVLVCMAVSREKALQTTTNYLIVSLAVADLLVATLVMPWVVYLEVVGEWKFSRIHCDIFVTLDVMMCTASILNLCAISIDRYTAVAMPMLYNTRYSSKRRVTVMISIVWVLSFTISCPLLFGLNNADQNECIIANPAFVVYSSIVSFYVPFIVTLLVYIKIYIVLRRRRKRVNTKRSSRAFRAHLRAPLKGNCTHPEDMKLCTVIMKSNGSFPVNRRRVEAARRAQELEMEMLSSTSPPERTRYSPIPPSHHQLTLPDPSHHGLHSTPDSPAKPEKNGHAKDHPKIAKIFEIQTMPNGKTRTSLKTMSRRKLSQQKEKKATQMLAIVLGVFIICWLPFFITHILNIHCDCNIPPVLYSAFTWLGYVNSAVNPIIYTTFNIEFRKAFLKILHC
Beta-2 adrenergic receptor (Homo sapiens), sequence (P07550 whole entry, looked up): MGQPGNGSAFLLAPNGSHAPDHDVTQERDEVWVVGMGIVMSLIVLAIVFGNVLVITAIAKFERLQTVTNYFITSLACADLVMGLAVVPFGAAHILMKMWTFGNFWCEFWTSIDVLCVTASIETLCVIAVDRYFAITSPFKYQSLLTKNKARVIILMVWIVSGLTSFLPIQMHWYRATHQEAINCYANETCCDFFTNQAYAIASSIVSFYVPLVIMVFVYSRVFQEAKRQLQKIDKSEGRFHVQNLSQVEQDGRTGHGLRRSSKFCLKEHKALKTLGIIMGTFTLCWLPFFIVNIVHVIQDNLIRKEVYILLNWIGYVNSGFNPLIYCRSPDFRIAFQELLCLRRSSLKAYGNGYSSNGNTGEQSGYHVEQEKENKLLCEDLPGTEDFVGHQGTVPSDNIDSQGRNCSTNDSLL
5-hydroxytryptamine receptor 2A (Homo sapiens), sequence (P28223 whole entry, looked up): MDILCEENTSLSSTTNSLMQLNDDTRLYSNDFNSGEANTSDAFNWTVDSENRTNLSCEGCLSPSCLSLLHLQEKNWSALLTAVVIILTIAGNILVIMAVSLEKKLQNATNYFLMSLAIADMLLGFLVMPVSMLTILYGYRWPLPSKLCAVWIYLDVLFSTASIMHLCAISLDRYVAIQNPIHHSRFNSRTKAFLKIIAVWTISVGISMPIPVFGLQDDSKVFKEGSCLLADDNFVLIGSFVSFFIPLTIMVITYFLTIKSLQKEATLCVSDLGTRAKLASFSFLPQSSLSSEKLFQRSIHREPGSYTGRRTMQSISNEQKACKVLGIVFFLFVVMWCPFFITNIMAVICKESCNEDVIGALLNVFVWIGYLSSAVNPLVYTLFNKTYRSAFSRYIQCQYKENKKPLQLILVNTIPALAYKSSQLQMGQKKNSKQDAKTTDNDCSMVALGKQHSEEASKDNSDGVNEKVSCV

On to `Cc1nc(-c2ccc(Cl)cc2)oc1COC(C)(C)C(=O)O`, for which the Potency entry in experiment [1], in experiment [2], in experiment [3], in [6], in [7] and in experiment [8] was “inactive” throughout. Further, the Potency entry in experiment [9], in experiment [10], in [11], in [12], in experiment [13] and in [14] was “inactive” throughout. The Potency entry in [15], in experiment [16], in experiment [17] and in [18] was “inactive” each time. For the same molecule, the result in experiment [4] and in experiment [5] was inactive.

As to `NC(=O)Nc1ccc(Cl)c(Cl)c1`, the Potency result in experiment [1], in [2], in experiment [3], in [6], in [7] and in experiment [8] was “inactive” throughout. Besides, the Potency entry in [9], in experiment [10], in experiment [11], in experiment [12], in experiment [13] and in experiment [14] was “inactive” in each case. Also, the Potency entry in experiment [19], in experiment [16], in experiment [17] and in [18] was “inactive” each time. Also, the result in experiment [4] and in experiment [5] was inactive.

For `C=CCn1c(=O)n([C@@H]2O[C@H](CO)[C@@H](O)[C@H]2O)c2nc(N)[nH]c(=O)c21`, the Potency result in experiment [1], in experiment [2], in experiment [3], in experiment [6], in experiment [7] and in experiment [8] was “inactive” in each case. The Potency result in [9], in experiment [10], in experiment [11], in experiment [12], in [13] and in experiment [19] was “inactive” throughout. Besides, the Potency result in experiment [15], in experiment [16], in experiment [17] and in [18] was “inactive” throughout. The result in experiment [4] and in experiment [5] was inactive.

Turning to `CCCCCCCCCCCCN(CCO)CCO`, the Potency in experiment [1] is 30.5 µM (active); in experiment [3], 30.8 µM (active); in [20] it was 45.6 µM (active); in [12], 48.8 µM (active); in [13] it was 11.8 µM (active). In addition, the Potency result in experiment [2], in [6], in experiment [7], in [14], in [16] and in experiment [17] was “inactive” throughout. Also, the Potency entry in [18] was “inactive”. Further, the outcome in experiment [4] and in experiment [5] was inactive.

The record behind these values is PubChem BioAssay (Tox21).
